# Shown are actives, neighbours in structure and some others; about 3.6% of the full set was active somewhere.
# aSyn yeast inh: rescues yeast growth from alpha-synuclein toxicity. Potency, µM (top dose mostly 46.1 µM), for inactives: at the top dose growth rescue (activation), usual class: activators. Yeast expressing alpha-synuclein, growth rescue, BacTiter-Glo, 24 h. 370,000 tested, 0.14% active; note: % of control where 0% means no effect; nearly all actives have a fitted effect of over 65% in size
#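 Screening used galactose-induced yeast with toxic alpha-synuclein levels, exposed to compound for 24 hr at 30 deg C. Cell growth, read with BacTiter-Glo luminescence, gave the measured signal.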
# Mm-Cpn inhibitor: blocks the Methanococcus maripaludis chaperonin Mm-Cpn. purified Mm-Cpn ATPase, ADP Transcreener TR-FRET. Potency, µM (doses to about 76.9 µM), for inactives: at the top dose activity, negative = inhibition, actives largely listed as inhibitors. 330,000 tested, 0.031% active. AID 504842; note: % is set by controls: 0 for no effect and ±100 for the full control effect; nearly all actives have a fitted effect of over 80% in size
#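 Inhibition of chaperonin ATP hydrolysis is measured as reduced ADP production, detected by competitive TR-FRET in which signal falls with ADP. Final enzyme 25 nM and ATP 10 uM, reacted 30 min at 37°C.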
# ClpP mod: qHTS Assay for Activators of ClpP | ATP-dependent Clp protease proteolytic subunit (Bacillus subtilis (strain 168)), P80244 | purified B. subtilis ClpP, FRET peptide cleavage, 20 min | Potency, µM (highest dose often 57.5 µM), for the others: top-dose activity change, negative = active | 340,000 tested, 1.9% active | AID 651965, 2013; active = well fitted falling curve with a large enough effect; inconclusive = small, poorly fitted or top-dose-only effect; inactive = no such curve, though single readings can be large or run the other way; note: the source files actives as falling curves though it sought activators and does not explain the sign; nearly all actives have a fitted effect of over 65% in size
# Target sequence (P80244 whole entry, looked up): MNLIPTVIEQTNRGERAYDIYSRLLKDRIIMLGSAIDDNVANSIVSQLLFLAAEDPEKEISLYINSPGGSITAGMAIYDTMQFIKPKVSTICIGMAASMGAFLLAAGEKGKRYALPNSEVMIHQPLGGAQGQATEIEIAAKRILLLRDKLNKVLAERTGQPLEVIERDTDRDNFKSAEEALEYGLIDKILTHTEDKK
#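 Buffer: 100 mM Tris/HCl pH8, 100 mM KCl, 0.05% low protease BSA, 2.5% glycerol, 0.01% Tween-20. ClpP 10 microg/mL final; 20 min RT; delta FRET normalized to ADEP and DMSO controls.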
# FUS suppressor: FUS proteinopathy suppression in yeast; S. cerevisiae FUS-expressing, growth rescue, OD600, 24 h; AID 1347120; 390,000 tested, 0.24% active; Potency, µM (top dose mostly 76.6 µM), usual class: activators;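 note: plate controls were DMSO vehicle for no effect and reference control for full effect; nearly all actives have a fitted effect of over 55% in size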
#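 Restored growth of FUS-toxic S. cerevisiae, read as 600 nm absorbance after 24 h at 30C in galactose medium (starting OD 0.005). Controls CP55940 and DMSO.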
# Abeta yeast res: compounds reversing amyloid beta toxicity in yeast. yeast expressing A-beta42, growth rescue, OD600, 48 h; response scale: 0% DMSO, 100% iron-clioquinol control. Potency, µM (titrated, usually from 46.1 µM), most hits filed as activators. 410,000 tested, 0.063% active. AID 1347071; note: nearly all actives have a fitted effect of over 55% in size
#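 Yeast A-beta toxicity model in growth medium with pinned compounds, 48 h at 30 C; growth read as absorbance at 600 nm. Normalized to FeCl3/clioquinol equimolar mix (positive) and DMSO (negative).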
# TDP43 rescue: rescues yeast growth from TDP-43 toxicity | 410,000 tested, 1.8% active | Potency, µM (highest dose often 46.1 µM), for inactives: top-dose growth rescue (activation), most hits filed as activators | TDP-43 expressing yeast growth rescue, BacTiter-Glo, 24 h | AID 652104; note: % of control where 0% means no effect; nearly all actives have a fitted effect of over 50% in size
#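 Readout is BacTiter-Glo luminescence of cell growth, so inhibitors register as activators. TDP-43-expressing yeast at OD600=0.02 in galactose medium, after raffinose pregrowth to mid-log, were incubated with compound for 24 hr at 30 deg C.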
# An asterisk follows results filed as active; i = inactive; u = inconclusive; x = not tested or not shown; [ ] = another dose, or the depositor's remark. Unless noted, calls come from the whole dose curve; as a rule, active = well fitted curve in the direction sought with a large enough effect; inconclusive = small, poorly fitted or top-dose-only effect, or another doubt; inactive = no such curve, though single readings can be large; an effect the other way counts as inactive or inconclusive. Potency is the fitted concentration of half-maximal effect.
SMILES,aSyn yeast inh,Mm-Cpn inhibitor,ClpP mod,FUS suppressor,Abeta yeast res,TDP43 rescue
COc1cc(C(=O)Nc2ccc(-c3nc4cc(C)ccc4o3)c(O)c2)cc(OC)c1OC,0.9%,0.1%,28.2µM*,i,i,-8.3%
CCc1ccccc1NC(=O)c1cc2c(Cl)nc3ccccc3c2s1,x,x,0.7%,i,i,-5.2%
O=C(Nc1ncc2c(n1)-c1ccccc1OC2)c1ccc(Cl)cc1Cl,-0.9%,-9.2%,35.5µM*,i,i,9.0%
Cc1cc2ccccc2cn1,x,x,-5.0%,x,x,x
Cc1sc2ccccc2[n+]1Cc1ccccc1,x,x,0.5%,x,x,x
CC(C)CC1NC(=O)N(CC(=O)NC2CCCc3ccccc32)C1=O (centres undefined),-3.5%,-5.9%,28.2µM*,i,i,7.8%
O=C(Nc1ccccc1)c1sc2cc(C(F)(F)F)cnc2c1-c1cccs1,-8.3%,-29.5%,31.6µM*,i,i,u
COc1cc2c(NC3CCN(C)CC3)nc(N3CCCCC3)nc2cc1OCCCN(C)C,0.5%,x,4.4%,x,x,x
Cc1c(NC(=O)c2cccc3c(Cl)cccc23)cccc1-c1nc2ccccc2o1,x,x,-5.4%,i,i,13.6%
Cc1csc2nc3ccccc3c(=O)n12,9.8%,-0.5%,14.1µM*,i,i,0.0%
CCc1cccc(C)c1NC(=O)C(CC)n1nc(C)c2c(C)n(-c3ccccc3)nc2c1=O (centres undefined),x,x,u,i,i,14.0%
N#CC1=C(N)Oc2n[nH]c(-c3cccs3)c2C1c1ccoc1 (centres undefined),9.9%,0.9%,28.2µM*,i,i,-35.4%
COc1ccc(C)cc1NC(=O)c1cc(S(=O)(=O)N2CCN(c3cccc(C)c3C)CC2)ccc1F,x,x,0.8%,i,i,-18.6%
O=C(OCn1ncc(Br)c(Br)c1=O)c1ccccc1Cl,-6.6%,u,0.2%,i,i,6.31µM*
CCn1c(C)cc(C(=O)CSc2nnnn2C2CCCC2)c1C,0.5%,0.2%,0.9%,x,i,20µM*
O=c1c(Cl)c(Cl)cnn1Cc1ccccc1Cl,4.5%,-9.9%,0.3%,x,i,35.5µM*
Cc1ccc(NS(=O)(=O)c2ccccc2)c(C)c1,-1.5%,x,x,x,x,x
Cc1c(NC(=O)CSc2nc(N)cc(N)n2)c(=O)n(-c2ccccc2)n1C,-5.8%,2.0%,28.2µM*,x,i,6.5%
CCOc1ccc(Nc2nc(N)c(C(=O)c3ccccc3Cl)s2)cc1,x,x,-0.9%,i,i,35.5µM*
Cc1onc(-c2ccccc2)c1C(=O)OCC(=O)c1ccc(F)cc1,0.3%,x,0.0%,i,i,20µM*
CCc1ccc(-n2c(CCC(=O)O)ccc2-c2cccs2)cc1,x,x,-15.2%,i,i,u
COc1cc2c(cc1OC)n(CC(=O)c1ccc(F)cc1)c(=O)n1nc(CCn3nc(C)cc3C)nc21,x,x,-1.6%,i,i,7.7%
COc1ccc(N2C(=O)CC(N3CCN(c4ccc(Cl)cc4)CC3)C2=O)cc1 (centres undefined),27.3%,1.3%,-2.1%,i,i,11.3%
Cc1ccc(N2CCN(C(=O)c3cnn(-c4ccc(F)cc4F)c3C3CCN(C(=O)OC(C)(C)C)CC3)CC2)c(C)c1,x,x,-0.4%,u,i,5.8%
Cn1nc(C(=O)Nc2cccc(C(=O)NC3CC3)c2)c2ccccc2c1=O,5.8%,-1.4%,0.2%,i,i,7.8%
SMILES,aSyn yeast inh,Mm-Cpn inhibitor,ClpP mod,FUS suppressor,Abeta yeast res,TDP43 rescue
C=CCOc1c(CNc2ccc(C(=O)O)cc2)cccc1OC,4.4%,0.9%,-10.5%,i,i,5.0%
CC1CCCN(c2oc(-c3cccc4ccccc34)nc2C#N)C1 (centres undefined),2.9%,1.4%,3.16µM*,i,i,0.0%
Cc1nn(C)cc1C(C)NC(=O)c1cc(COc2cccc3cnccc23)on1 (centres undefined),-4.7%,u,15.8µM*,i,i,11.3%
Cc1cc(C)cc(N(CC(=O)NC2CCC(C)CC2)S(=O)(=O)c2ccc(C(C)(C)C)cc2)c1 (centres undefined),x,x,x,i,x,x
CCOc1ccc(NC(=O)c2cn(CC(C)C)c(=O)c3c2c2ccccc2n3C)cc1,-4.8%,-1.0%,-4.4%,i,i,1.7%
CCCCCCNC(=O)C1CSCCS(=O)(=O)N1Cc1ccc(F)cc1 (centres undefined),x,x,x,i,x,x
CN1CC[n+]2cnc3ccccc3c21,-0.6%,0.1%,28.2µM*,i,i,18.8%
COc1ccc(OC)c(NC(=O)c2cnc(N3CCCCC3)c3ccccc23)c1,x,x,-12.7%,i,i,7.6%
Nc1ccccc1C(=O)Nc1cccc(C(=O)O)c1,-0.2%,-1.0%,u,i,i,-16.3%
Cn1cnc([N+](=O)[O-])c1Sc1nc(N)nc2c1ncn2Cc1ccccc1,2.5%,x,31.6µM*,x,i,13.8%
CCCCn1c(N)c(N(CCC(C)C)C(=O)c2ccccc2-n2cnnn2)c(=O)[nH]c1=O,-5.2%,2.3%,28.2µM*,i,i,-2.2%
Cc1cccc(N2CCN(C(=O)c3cccs3)CC2)c1C,4.0%,-0.5%,5.1%,i,i,5.62µM*
O=C1c2ccsc2SCCN1Cc1ccc(F)cc1,u,-1.6%,-1.1%,i,i,u
Cc1c(CCNC=O)cc(C)c2c3c(oc12)CCCC3,16.9%,x,-4.6%,x,i,15.8µM*
COC(=O)[C@]12C[C@H](CC(=O)N3CCCCC3)C(=O)N(Cc3ccco3)C1=C[C@H](COCc1ccccc1)O[C@@H]2C,x,x,x,i,x,x
COc1ccc(/C=C/c2nc(C#N)c(NC3CCCCC3)o2)cc1OC,x,x,4.5%,i,i,u
Cn1nc(C(=O)NNC(=O)COc2ccccc2)c2ccccc2c1=O,-0.5%,-1.9%,-1.7%,i,i,-5.3%
Cc1ccc(-c2nc3cc(N)ccc3o2)c(C)c1,6.3%,-6.7%,-29.4%,i,i,8.5%
COc1ccccc1Oc1nc(-c2ccccc2)cc(C)c1S(C)(=O)=O,-4.5%,-2.1%,25.1µM*,i,i,-2.1%
CCCCCCNC(=O)C1CSCCS(=O)(=O)N1Cc1ccc(OC)cc1 (centres undefined),x,x,x,i,x,x
COCCCNC(=O)c1cc2n(n1)CCCN(Cc1ccc(C)cc1)C2=O,x,x,0.8%,i,i,-22.6%
